# Measurements published in PubChem BioAssay (Tox21).
# Unmarked numbers belong to inactive results. Calls follow the shape of the dose curve; as a rule, active = well fitted curve in the direction sought with a large enough effect in the repeat runs; inconclusive = weak or mixed curves; inactive = flat fitted curve, though single readings scatter.
# Test: qHTS assay to test for compound auto fluorescence at 535 nm (green) in HepG2 cells (AID 720675)
# Conditions: green autofluorescence 485/535 nm, 1 h; series mostly up to 46 µM; fluorescence, % of fluorescein control: at the top concentration
# % is scaled to controls: 0 for no effect and ±100 for the full control effect.
row,Compound,"fluorescence, % of fluorescein control"
1,CCCCCC(O)/C=C/C=O (stereo unspecified),-0.0447%
2,COc1ccc2c(c1)OC(C)(C)C(c1ccccc1)C2c1ccc(OCCN2CCCC2)cc1 (stereo unspecified),-0.0589%
3,CCCCCCOc1ccc(C(=N)N(CCCC)CCCC)c2ccccc12,-0.0608%
4,C[C@H](N)C(=O)N[C@@H](C)P(=O)(O)O,-0.124%
5,OC[C@H]1OC([S-])[C@H](O)[C@@H](O)[C@@H]1O.[Au+] (stereo partly specified),-0.155%
6,CC[C@@H](C(=O)[C@@H](C)[C@@H](O)[C@H](C)[C@@H]1O[C@@H]([C@@H](CC)C(=O)O)CC[C@@H]1C)[C@H]1O[C@]2(C=C[C@@H](O)[C@]3(CC[C@@](C)([C@H]4CC[C@](O)(CC)[C@H](C)O4)O3)O2)[C@H](C)C[C@@H]1C,-0.0931%
7,C=C1CC[C@H](O)CC1=C/C=C1\CCC[C@]2(C)[C@@H]([C@H](C)CCCC(C)(C)O)CC[C@@H]12,0.0303%
8,O=C(COc1ccc(Cl)cc1)OCCNC12CC3CC(CC(C3)C1)C2,-0.0392%
9,CCOC(=O)Oc1c(OC)cc(C(=O)O[C@@H]2C[C@@H]3CN4CCc5c([nH]c6cc(OC)ccc56)[C@H]4C[C@@H]3[C@H](C(=O)OC)[C@H]2OC)cc1OC,-0.0006% [at 18.6 µM]
10,Nc1nc2[nH]cc(CCc3ccc(C(=O)N[C@@H](CCC(=O)O)C(=O)O)cc3)c2c(=O)[nH]1,0.0177%
11,CC(CC(c1ccccc1)c1ccccc1)NC(C)(C)C (stereo unspecified),0.0724%
12,NC[C@@H]1O[C@H](O[C@H]2[C@@H](O)[C@H](O[C@@H]3[C@@H](O)[C@H](N)C[C@H](N)[C@H]3O[C@H]3O[C@H](CN)[C@@H](O)[C@H](O)[C@H]3N)O[C@@H]2CO)[C@H](N)[C@@H](O)[C@@H]1O,-0.057%
13,OC1OC[C@@H](O)[C@H](O)[C@@H]1O (stereo partly specified),-0.0369%
14,CCN(CC)c1ccc(C(=C2C=CC(=[N+](CC)CC)C=C2)c2ccccc2)cc1,-0.046%
15,CC(CCc1ccc(O)cc1)NCC(O)c1ccc(O)cc1 (stereo unspecified),0.0128%
16,CC(=O)Nc1c(I)c(C(=O)O)c(I)c(N(C)C(C)=O)c1I,0.0187%
17,CCC(Oc1ccccc1)C(=O)N[C@@H]1C(=O)N2[C@@H]1SC(C)(C)[C@@H]2C(=O)O (stereo partly specified),-0.0174%

row,Compound,"fluorescence, % of fluorescein control"
1,COc1c(O[C@@H]2O[C@H](CO)[C@@H](O)[C@H](O)[C@H]2O)cc2c(c1OC)-c1ccc(SC)c(=O)cc1[C@@H](NC(C)=O)CC2,-0.0242% [at 18.6 µM]
2,CC[C@@H]1/C=C(\C)C[C@H](C)C[C@H](OC)[C@H]2O[C@@](O)(C(=O)C(=O)N3CCCC[C@H]3C(=O)O[C@H](/C(C)=C/[C@@H]3CC[C@@H](Cl)[C@H](OC)C3)[C@H](C)[C@@H](O)CC1=O)[C@H](C)C[C@@H]2OC,0.0036%
3,C[C@H](O)[C@H](O)[C@H]1CNc2nc(N)[nH]c(=O)c2N1,-0.005%
4,COc1ccc(C[C@H](N)C(=O)N[C@H]2[C@@H](O)[C@H](n3cnc4c(N(C)C)ncnc43)O[C@@H]2CO)cc1,-0.137%
5,O=C(NNCNNC(=O)c1ccncc1)c1ccncc1,-0.0695%
6,CC(O)[C@H]1CC[C@H]2[C@@H]3CC[C@@H]4C[C@@H](O)CC[C@]4(C)[C@H]3CC[C@]12C (stereo partly specified),0.0113%
7,CCCCc1cc2c(=O)c(C(=O)OC)c[nH]c2cc1OCc1ccccc1,-0.0279%
8,C=C[C@]1(C)C[C@@H](OC(=O)CSCCN(CC)CC)[C@]2(C)[C@H](C)CC[C@]3(CCC(=O)[C@H]32)[C@@H](C)[C@@H]1O,-0.142%
9,CCCCCCCCCCCCCCCCCC(=O)OCC(C)O (stereo unspecified),-0.451%
10,CCCCC[C@H](O)/C=C/[C@@H]1[C@H]2C/C(=C/CCCC(=O)O)O[C@H]2C[C@H]1O,0.0433%
11,CCOC(=O)[C@@H](N)CS,-0.0324%
12,CC1(C)S[C@@H]2[C@H](NC(=O)C(N)c3ccccc3)C(=O)N2[C@H]1C(=O)OC1OC(=O)c2ccccc21 (stereo partly specified),0.0418% [at 18.6 µM]
13,CN1CCc2c(c3ccccc3n2Cc2ccccc2)C1,0.0576% [at 18.6 µM]
14,CN(C)CCOc1ccccc1Cc1ccccc1 (tested in a mixture with another compound),0.0479%
15,CCN(CC)CCOc1ccc2nc(N(C)C)sc2c1,0.0082%
16,COc1cc(-c2ccc(-[n+]3nc(-c4ccccc4)nn3-c3ccc([N+](=O)[O-])cc3)c(OC)c2)ccc1-[n+]1nc(-c2ccccc2)nn1-c1ccc([N+](=O)[O-])cc1,0.0387%

# Test: qHTS assay to test for compound auto fluorescence at 460 nm (blue) in HEK293 cells (AID 720678)
# Conditions: blue autofluorescence 405/460 nm; series mostly up to 46 µM; fluorescence, % of triamterene: at the top concentration
# Summary of the method: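 Blue-channel (Ex/Em 405/460 nm) intensity measured in HEK293 cultures after overnight compound exposure at 37C; signal expressed relative to triamterene. Cells plated 2,000 per well in 10% dialyzed FBS medium and allowed 4-5 hr to attach.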
row,Compound,"fluorescence, % of triamterene"
1,CCCCCC(O)/C=C/C=O (stereo unspecified),0.0017%
2,O=C(Cn1c(=O)sc2ccc(Cl)cc21)N1CCN(CCO)CC1,0.17%
3,COc1ccc2c(c1)OC(C)(C)C(c1ccccc1)C2c1ccc(OCCN2CCCC2)cc1 (stereo unspecified),-0.0648%
4,CCCCCCOc1ccc(C(=N)N(CCCC)CCCC)c2ccccc12,-0.0109%
5,C[C@H](N)C(=O)N[C@@H](C)P(=O)(O)O,-0.152%
6,CC[C@@H](C(=O)[C@@H](C)[C@@H](O)[C@H](C)[C@@H]1O[C@@H]([C@@H](CC)C(=O)O)CC[C@@H]1C)[C@H]1O[C@]2(C=C[C@@H](O)[C@]3(CC[C@@](C)([C@H]4CC[C@](O)(CC)[C@H](C)O4)O3)O2)[C@H](C)C[C@@H]1C,-0.109%
7,O=C(COc1ccc(Cl)cc1)OCCNC12CC3CC(CC(C3)C1)C2,-0.154%
8,CCOC(=O)Oc1c(OC)cc(C(=O)O[C@@H]2C[C@@H]3CN4CCc5c([nH]c6cc(OC)ccc56)[C@H]4C[C@@H]3[C@H](C(=O)OC)[C@H]2OC)cc1OC,2.99% [at 18.6 µM]
9,Nc1nc2[nH]cc(CCc3ccc(C(=O)N[C@@H](CCC(=O)O)C(=O)O)cc3)c2c(=O)[nH]1,0.141%
10,CC(CC(c1ccccc1)c1ccccc1)NC(C)(C)C (stereo unspecified),0.11%
11,NC[C@@H]1O[C@H](O[C@H]2[C@@H](O)[C@H](O[C@@H]3[C@@H](O)[C@H](N)C[C@H](N)[C@H]3O[C@H]3O[C@H](CN)[C@@H](O)[C@H](O)[C@H]3N)O[C@@H]2CO)[C@H](N)[C@@H](O)[C@@H]1O,0.0663%
12,OC1OC[C@@H](O)[C@H](O)[C@@H]1O (stereo partly specified),-0.128%
13,CCN(CC)c1ccc(C(=C2C=CC(=[N+](CC)CC)C=C2)c2ccccc2)cc1,0.105%
14,CC(=O)Nc1c(I)c(C(=O)O)c(I)c(N(C)C(C)=O)c1I,1.27%
15,C[C@]12C=CC(=O)N[C@@H]1CC[C@@H]1[C@@H]2CC[C@]2(C)[C@@H](C(=O)Nc3cc(C(F)(F)F)ccc3C(F)(F)F)CC[C@@H]12,0.0062%
16,CCC(Oc1ccccc1)C(=O)N[C@@H]1C(=O)N2[C@@H]1SC(C)(C)[C@@H]2C(=O)O (stereo partly specified),-0.0652%
17,COc1c(O[C@@H]2O[C@H](CO)[C@@H](O)[C@H](O)[C@H]2O)cc2c(c1OC)-c1ccc(SC)c(=O)cc1[C@@H](NC(C)=O)CC2,-0.106% [at 18.6 µM]

row,Compound,"fluorescence, % of triamterene"
1,CC[C@@H]1/C=C(\C)C[C@H](C)C[C@H](OC)[C@H]2O[C@@](O)(C(=O)C(=O)N3CCCC[C@H]3C(=O)O[C@H](/C(C)=C/[C@@H]3CC[C@@H](Cl)[C@H](OC)C3)[C@H](C)[C@@H](O)CC1=O)[C@H](C)C[C@@H]2OC,0.216%
2,COc1ccc(C[C@H](N)C(=O)N[C@H]2[C@@H](O)[C@H](n3cnc4c(N(C)C)ncnc43)O[C@@H]2CO)cc1,-0.0208%
3,O=C(NNCNNC(=O)c1ccncc1)c1ccncc1,0.026%
4,CCCCc1cc2c(=O)c(C(=O)OC)c[nH]c2cc1OCc1ccccc1,-0.0886%
5,C=C[C@]1(C)C[C@@H](OC(=O)CSCCN(CC)CC)[C@]2(C)[C@H](C)CC[C@]3(CCC(=O)[C@H]32)[C@@H](C)[C@@H]1O,0.521%
6,CCCCCCCCCCCCCCCCCC(=O)OCC(C)O (stereo unspecified),-0.159%
7,CCOC(=O)[C@@H](N)CS,-0.257%
8,CC1(C)S[C@@H]2[C@H](NC(=O)C(N)c3ccccc3)C(=O)N2[C@H]1C(=O)OC1OC(=O)c2ccccc21 (stereo partly specified),0.132% [at 18.6 µM]
9,CN1CCc2c(c3ccccc3n2Cc2ccccc2)C1,0.0329% [at 18.6 µM]
10,CN(C)CCOc1ccccc1Cc1ccccc1 (tested in a mixture with another compound),0.027%
11,CCOC(=O)c1c[nH]c2cc(OCC(C)C)c(OCC(C)C)cc2c1=O,0.0441%
12,CN(CCO)CC(O)Cn1cnc2c1c(=O)n(C)c(=O)n2C (stereo unspecified) (tested in a mixture with another compound),2.26%
13,FCOC(C(F)(F)F)C(F)(F)F,-0.131%
14,CCN(CC)CCOc1ccc2nc(N(C)C)sc2c1,-0.3%
15,COc1cc(-c2ccc(-[n+]3nc(-c4ccccc4)nn3-c3ccc([N+](=O)[O-])cc3)c(OC)c2)ccc1-[n+]1nc(-c2ccccc2)nn1-c1ccc([N+](=O)[O-])cc1,0.106%
16,COC(=O)[C@H]1[C@H]2C[C@@H]3c4[nH]c5ccccc5c4CCN3C[C@H]2C[C@@H](OC(=O)c2cc(OC)c(OC)c(OC)c2)[C@@H]1OC,2.08%
